Assay results published in PubChem BioAssay.
For some of these results: Entries with a potency or affinity are not part of this list. Activity calls are given as the source filed them.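 How the source made its calls, unless noted: active means primary screen active and over 50% activation in each of two duplicate runs; inactive means the rest.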

What was measured:
[1] = system: TRPC4 beta (transient receptor potential cation channel C4), mouse; test: TRPC4 cation channel opening, retest – cell-based, Fluo4 calcium, HEK293 TRPC4beta/mu-opioid, duplicates, 10 µM, confirmation (AID 2426;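 active means fluorescence ratio normalized to control raised more than 50% in primary screen plus both repeat runs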); conditions: Fluo4 calcium fluorescence, at 10 µM; active compounds read high
[2] = system: transient receptor potential cation channel C4 beta (TRPC4), mouse; test: TRPC4 cation channel opening, second retest – cell-based, second round, Fluo4, HEK293 TRPC4beta/mu-opioid, 1 µM, confirmation (AID 2461); conditions: Fluo4 calcium fluorescence, at 1 µM; active compounds read high
[3] = system: TRPC4 (transient receptor potential cation channel C4 beta), mouse; test: potentiation of DAMGO EC20 TRPC4 response – cell-based, second round, Fluo-4, HEK293 TRPC4beta/mu-opioid, 1 µM, confirmation (AID 2554;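 active means primary screen hit whose fluorescence ratio, in both repeats, exceeds the weak agonist control mean by 3 SD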); conditions: DAMGO EC20, Fluo-4 calcium flux, at 1 µM; active compounds read high
[4] = system: TRPC4 beta (transient receptor potential cation channel C4), mouse; test: potentiation of DAMGO EC20 TRPC4 response – cell-based, Fluo-4, HEK293 TRPC4beta/mu-opioid, confirmation (AID 2555;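 active means primary screen hit whose calcium fluorescence ratio, in both repeats, exceeds the weak agonist control mean by 3 SD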); conditions: DAMGO EC20, Fluo-4 calcium flux, at 10 µM; active compounds read high
[5] = molecular target: Short transient receptor potential channel 4 (Mus musculus) (UniProt Q9QUQ5); test: blockers of DAMGO-evoked TRPC4 calcium flux – cell-based, Fluo4, HEK293 TRPC4beta/mu-opioid, confirmation (AID 2636;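 active means calcium signal cut by more than 3 SD below the full-agonist control yet still positive, in both repeats and the earlier primary screen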); conditions: at 10 µM; active compounds read high
[6] = molecular target: Short transient receptor potential channel 4 (Mus musculus) (UniProt Q9QUQ5); test: blockers of DAMGO-evoked TRPC4 calcium flux – cell-based, second round, Fluo4, HEK293 TRPC4beta/mu-opioid, 1 µM, confirmation (AID 2637;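 active means calcium signal ratio cut to more than 3 SD under the fully stimulated control mean yet still positive, in both repeats and the primary screen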); conditions: at 1 µM; active compounds read high
[7] = molecular target: Short transient receptor potential channel 4 (Mus musculus) (UniProt Q9QUQ5); test: calcium entry via TRPC4 opening agents – cell-based, HEK293 TRPC4/mu-opioid, Fluo-4 calcium, dose response (AID 434937;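 active means primary screen activator hit with a dose response curve and TRPC4 channel activation at any tested dose; inactive means no activation, no dose response, or not a primary hit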)
[8] = molecular target: Short transient receptor potential channel 4 (Mus musculus) (UniProt Q9QUQ5); test: potentiation of DAMGO-evoked TRPC4 calcium signal – cell-based, HEK293 TRPC4/mu-opioid, Fluo-4 calcium, EC20 DAMGO, dose response (AID 434941;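 active means earlier screen potentiator hit that boosts the TRPC4 ion channel at some dose, with a dose response; inactive means no potentiation, no dose response, or not a prior hit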;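 further: calcium entry triggered by an EC20 dose of DAMGO at the co-expressed mu-opioid receptor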)
[9] = molecular target: Short transient receptor potential channel 4 (Mus musculus) (UniProt Q9QUQ5); test: block of DAMGO-driven TRPC4 calcium entry – cell-based, HEK293 TRPC4/mu-opioid, Fluo-4 calcium, dose response (AID 434942;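 active means primary screen inhibitor hit that blocks the TRPC4 channel at some tested dose, yielding a dose curve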)
[10] = molecular target: Short transient receptor potential channel 6 (Mus musculus) (UniProt Q61143); test: TRPC6 blockade by TRPC4 inhibitor hits – cell-based, HEK293, membrane potential dye, duplicate, selectivity assay for TRPC4 inhibitor project, confirmation (AID 434948;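 active means active in primary screen and both duplicates, each dropping signal beyond three positive-control SD with fluorescence still positive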); conditions: HEK293 TRPC6, membrane potential dye fluorescence, at 10 µM, stimulated with maximal-effect acetylcholine; active compounds read high
[11] = molecular target: Short transient receptor potential channel 6 (Mus musculus) (UniProt Q61143); test: TRPC6 opening by TRPC4 activator hits – cell-based, HEK293, membrane potential dye, duplicate, selectivity assay for TRPC4 activator project, confirmation (AID 434950;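 active means membrane potential signal rise above negative control mean plus 3 SD in both duplicates, also active in the earlier TRPC4 screen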); conditions: HEK293 TRPC6, membrane potential fluorescence, at 10 µM; activation: active compounds read high; outcome: activation
[12] = molecular target: Short transient receptor potential channel 6 (Mus musculus) (UniProt Q61143); test: positive modulators of mouse TRPC6 channel – HEK293 cells, membrane potential dye, duplicate, selectivity assay for TRPC4 potentiator project, confirmation (AID 434952;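 active means compound raising the membrane signal above positive-control mean plus 3 SD in both repeats, and a primary screen hit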); conditions: HEK293 TRPC6, membrane potential dye fluorescence, at 10 µM, maximal acetylcholine added after compound; active compounds read high
[13] = molecular target: Short transient receptor potential channel 4 (Mus musculus) (UniProt Q9QUQ5); test: calcium flux activators in TRPC4/5HT1a cells, counter-screen for TRPC4 activator project, cell-based, second counter screen, HEK293 TRPC4/5HT1a, Fluo-4 (AID 434977;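 active means calcium signal rise above buffer-control mean plus 5 SD in both duplicates, and also a hit in the primary screen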); conditions: Fluo-4 calcium flux, at 10 µM; active compounds read high
[14] = serotonin-gated TRPC4 signal block – cell-based, second counter screen, HEK293 TRPC4/5HT1a, Fluo-4, counter-screen for TRPC4 inhibitor project, confirmation (AID 434978;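 active means primary screen active whose calcium signal fell more than 3 SD beyond the full-serotonin control mean in both duplicate plates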;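 on outcome: serotonin given first at submaximal then at maximal dose after compound preincubation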); conditions: Fluo-4 calcium flux, at 10 µM, serotonin added to trigger calcium flux; active compounds read high
[15] = system: TRPC4 (mouse), co-expressed with 5HT1a in HEK293; test: enhancement of serotonin-evoked TRPC4 response – cell-based, second counter screen, HEK293 TRPC4/5HT1a, Fluo-4, counter-screen for TRPC4 potentiator project, confirmation (AID 434979;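 active means signal rise over 3 SD above mean of control wells given weak agonist, in both repeats and first screen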); conditions: Fluo-4 calcium flux, at 10 µM, serotonin added at its EC20 dose; active compounds read high
[16] = nonspecific calcium rise without TRPC4 – cell-based, HEK293 mu-opioid receptor line, counter-screen for TRPC4 activator project, confirmation (AID 449723;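 active means hit in primary screen, with calcium signal over 5 SD above buffer well mean in both duplicates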;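 further: counter screen cells carry the mu-opioid receptor alone and lack TRPC4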); conditions: HEK293 mu-opioid cells, Fluo-4 calcium fluorescence, at 10 µM; active compounds read high
[17] = nonspecific potentiation of DAMGO calcium response – cell-based, HEK293 mu-opioid receptor line, counter-screen for TRPC4 allosteric potentiator project, confirmation (AID 449724;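 active means calcium signal rise more than 3 SD above the low-dose agonist control mean, in both duplicate plates and the primary screen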); conditions: HEK293 mu-opioid receptor cells, Fluo-4 calcium flux, at 10 µM, compound added before EC20 DAMGO stimulus; active compounds read high

Sequence of Short transient receptor potential channel 6 (Mus musculus) (Q61143 whole entry, looked up): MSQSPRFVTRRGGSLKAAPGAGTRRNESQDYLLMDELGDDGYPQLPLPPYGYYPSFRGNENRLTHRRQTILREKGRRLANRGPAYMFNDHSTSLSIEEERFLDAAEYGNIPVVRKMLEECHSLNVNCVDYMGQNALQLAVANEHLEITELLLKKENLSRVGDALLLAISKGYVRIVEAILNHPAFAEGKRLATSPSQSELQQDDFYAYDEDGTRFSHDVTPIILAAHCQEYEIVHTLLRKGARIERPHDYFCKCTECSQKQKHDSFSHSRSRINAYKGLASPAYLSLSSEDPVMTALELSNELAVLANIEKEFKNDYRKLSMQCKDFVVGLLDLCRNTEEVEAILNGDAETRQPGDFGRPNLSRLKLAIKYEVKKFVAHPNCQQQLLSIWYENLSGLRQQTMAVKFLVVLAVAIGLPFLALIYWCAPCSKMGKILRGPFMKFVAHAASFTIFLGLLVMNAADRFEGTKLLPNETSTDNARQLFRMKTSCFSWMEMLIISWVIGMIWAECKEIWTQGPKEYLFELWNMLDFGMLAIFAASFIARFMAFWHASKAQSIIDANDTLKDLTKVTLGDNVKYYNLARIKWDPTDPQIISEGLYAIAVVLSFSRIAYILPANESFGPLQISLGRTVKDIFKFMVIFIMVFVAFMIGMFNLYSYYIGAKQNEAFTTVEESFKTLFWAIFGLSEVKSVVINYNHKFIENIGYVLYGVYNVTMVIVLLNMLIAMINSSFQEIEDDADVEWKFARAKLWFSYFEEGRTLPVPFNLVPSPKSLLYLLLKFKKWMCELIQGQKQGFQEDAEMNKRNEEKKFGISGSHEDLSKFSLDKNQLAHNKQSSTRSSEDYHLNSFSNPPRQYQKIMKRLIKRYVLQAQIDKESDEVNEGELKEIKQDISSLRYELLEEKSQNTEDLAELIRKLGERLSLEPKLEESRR
Sequence of Short transient receptor potential channel 4 (Mus musculus) (Q9QUQ5 whole entry, looked up): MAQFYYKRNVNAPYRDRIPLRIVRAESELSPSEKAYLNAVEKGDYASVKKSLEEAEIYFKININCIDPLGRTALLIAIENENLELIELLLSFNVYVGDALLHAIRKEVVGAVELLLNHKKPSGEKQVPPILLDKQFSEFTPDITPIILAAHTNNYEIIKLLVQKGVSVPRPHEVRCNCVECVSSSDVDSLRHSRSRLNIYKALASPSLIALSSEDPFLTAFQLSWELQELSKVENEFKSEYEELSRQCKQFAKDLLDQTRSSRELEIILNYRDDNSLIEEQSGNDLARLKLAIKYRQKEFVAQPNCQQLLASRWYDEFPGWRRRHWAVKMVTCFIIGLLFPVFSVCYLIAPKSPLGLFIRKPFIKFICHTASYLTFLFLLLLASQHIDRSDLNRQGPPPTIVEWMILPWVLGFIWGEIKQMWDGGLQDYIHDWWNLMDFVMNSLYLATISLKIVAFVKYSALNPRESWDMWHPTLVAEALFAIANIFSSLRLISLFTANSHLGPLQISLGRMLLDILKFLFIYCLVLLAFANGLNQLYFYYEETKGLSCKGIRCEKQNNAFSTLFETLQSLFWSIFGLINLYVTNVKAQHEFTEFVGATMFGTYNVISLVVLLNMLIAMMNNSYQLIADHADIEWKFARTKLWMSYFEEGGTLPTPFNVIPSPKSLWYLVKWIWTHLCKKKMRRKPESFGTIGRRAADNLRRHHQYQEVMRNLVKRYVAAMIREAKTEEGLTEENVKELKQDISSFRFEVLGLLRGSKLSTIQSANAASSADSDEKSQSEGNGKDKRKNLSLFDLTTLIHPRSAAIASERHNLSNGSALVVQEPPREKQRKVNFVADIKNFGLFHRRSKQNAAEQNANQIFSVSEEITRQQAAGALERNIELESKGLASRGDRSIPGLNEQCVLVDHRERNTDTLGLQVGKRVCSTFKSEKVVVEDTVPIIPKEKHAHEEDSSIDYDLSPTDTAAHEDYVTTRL

CCc1cc2c(SCC(=O)N(C)C3CCS(=O)(=O)C3)ncnc2s1 (centres undefined)
outcome [1]: inactive | outcome [2]: inactive | outcome [3]: inactive | potentiation [4]: 35% (active) | outcome [5]: inactive | outcome [6]: inactive | outcome [7]: inactive | outcome [8]: inactive | outcome [9]: inactive | outcome [10]: inactive | outcome [11]: inactive | outcome [12]: inactive | outcome [13]: inactive | outcome [14]: inactive | potentiation [15]: 42.5% (active) | outcome [16]: inactive | outcome [17]: inactive

Cc1ccc(-c2c(C(=O)N/N=C/c3ccc(OC(C)C)cc3)nnn2-c2nonc2N)cc1
outcome [1]: inactive | outcome [2]: inactive | outcome [3]: inactive | outcome [4]: inactive | outcome [5]: inactive | outcome [6]: inactive | outcome [7]: inactive | outcome [8]: inactive | outcome [9]: inactive | outcome [10]: inactive | outcome [11]: inactive | outcome [12]: inactive | outcome [13]: inactive | outcome [14]: inactive | potentiation [15]: 19.3% (active) | outcome [16]: inactive | outcome [17]: inactive

CCCCNC(=O)/C(C#N)=C/c1ccc(F)cc1F
outcome [1]: inactive | outcome [2]: inactive | outcome [3]: inactive | potentiation [4]: 9% (active) | outcome [5]: inactive | outcome [6]: inactive | outcome [7]: inactive | outcome [8]: inactive | outcome [9]: inactive | outcome [10]: inactive | outcome [11]: inactive | outcome [12]: inactive | outcome [13]: inactive | outcome [14]: inactive | outcome [15]: inactive | outcome [16]: inactive | outcome [17]: inactive

CCN1CCN(c2ccc(S(=O)(=O)N3CCCCC3)cc2NC(=O)c2cc3ccccc3o2)CC1
outcome [1]: inactive | outcome [2]: inactive | outcome [3]: inactive | potentiation [4]: 27% (active) | outcome [5]: inactive | outcome [6]: inactive | outcome [7]: inactive | outcome [8]: inactive | outcome [9]: inactive | outcome [10]: inactive | outcome [11]: inactive | outcome [12]: inactive | outcome [13]: inactive | outcome [14]: inactive | potentiation [15]: 24.6% (active) | outcome [16]: inactive | outcome [17]: inactive

Cc1noc(C)c1COC(=O)[C@@H](NC(=O)c1ccccc1Cl)C(C)C
outcome [1]: inactive | outcome [2]: inactive | outcome [3]: inactive | outcome [4]: inactive | outcome [5]: inactive | outcome [6]: inactive | outcome [7]: inactive | outcome [8]: inactive | outcome [9]: inactive | outcome [10]: inactive | outcome [11]: inactive | outcome [12]: inactive | outcome [13]: inactive | outcome [14]: inactive | outcome [15]: inactive | outcome [16]: inactive | outcome [17]: inactive

Nc1nn2c(C(F)(F)F)cc(=O)[nH]c2c1N=Nc1cccc(F)c1
outcome [1]: inactive | outcome [2]: inactive | outcome [3]: inactive | outcome [4]: inactive | outcome [5]: inactive | outcome [6]: inactive | outcome [7]: inactive | outcome [8]: inactive | outcome [9]: inactive | outcome [10]: inactive | outcome [11]: inactive | outcome [12]: inactive | outcome [13]: inactive | outcome [14]: inactive | outcome [15]: inactive | outcome [16]: inactive | outcome [17]: inactive

CCN(C(=O)c1cc2c(s1)-c1ccccc1OC2)c1cc(OC)ccc1OC
outcome [1]: inactive | outcome [2]: inactive | outcome [3]: inactive | outcome [4]: inactive | outcome [5]: inactive | outcome [6]: inactive | outcome [7]: inactive | outcome [8]: inactive | outcome [9]: inactive | outcome [10]: inactive | outcome [11]: inactive | outcome [12]: inactive | outcome [13]: inactive | outcome [14]: inactive | outcome [15]: inactive | outcome [16]: inactive | outcome [17]: inactive

CCOc1cccc(CN2CCCC(C(=O)c3cccc(C(F)(F)F)c3)C2)c1O (centres undefined)
outcome [1]: inactive | outcome [2]: inactive | outcome [3]: inactive | outcome [4]: inactive | inhibition [5]: 77% (active) | outcome [6]: inactive | outcome [7]: inactive | outcome [8]: inactive | outcome [9]: inactive | outcome [10]: inactive | outcome [11]: inactive | outcome [12]: inactive | outcome [13]: inactive | inhibition [14]: 42.2% (active) | outcome [15]: inactive | outcome [16]: inactive | outcome [17]: inactive

Cc1cc(C(C)(C)C)cc(S(=O)(=O)Nc2cccc(C(=O)O)c2)c1C
outcome [1]: inactive | outcome [2]: inactive | outcome [3]: inactive | potentiation [4]: 9% (active) | outcome [5]: inactive | outcome [6]: inactive | outcome [7]: inactive | outcome [8]: inactive | outcome [9]: inactive | outcome [10]: inactive | outcome [11]: inactive | outcome [12]: inactive | outcome [13]: inactive | outcome [14]: inactive | potentiation [15]: 19% (active) | outcome [16]: inactive | outcome [17]: inactive

CCCCCc1ccc(OCCCC[n+]2ccccc2)c(CCCCC)c1
outcome [1]: inactive | outcome [2]: inactive | outcome [3]: inactive | outcome [4]: inactive | outcome [5]: inactive | outcome [6]: inactive | outcome [7]: inactive | outcome [8]: inactive | outcome [9]: inactive | outcome [10]: inactive | outcome [11]: inactive | outcome [12]: inactive | outcome [13]: inactive | outcome [14]: inactive | outcome [15]: inactive | outcome [16]: inactive | outcome [17]: inactive

O=C(Cn1nc(-c2ccccc2)ccc1=O)NCCN1CCN(Cc2ccccc2)CC1
outcome [1]: inactive | outcome [2]: inactive | outcome [3]: inactive | outcome [4]: inactive | outcome [5]: inactive | outcome [6]: inactive | outcome [7]: inactive | outcome [8]: inactive | outcome [9]: inactive | outcome [10]: inactive | outcome [11]: inactive | outcome [12]: inactive | outcome [13]: inactive | outcome [14]: inactive | potentiation [15]: 13% (active) | outcome [16]: inactive | outcome [17]: inactive

Oc1c(Br)cc(C2N=C(c3ccccc3Cl)NO2)cc1Br (centres undefined)
outcome [1]: inactive | outcome [2]: inactive | outcome [3]: inactive | outcome [4]: inactive | outcome [5]: inactive | outcome [6]: inactive | outcome [7]: inactive | outcome [8]: inactive | outcome [9]: inactive | outcome [10]: inactive | outcome [11]: inactive | outcome [12]: inactive | outcome [13]: inactive | outcome [14]: inactive | outcome [15]: inactive | outcome [16]: inactive | outcome [17]: inactive

O=S(=O)(c1ccc(Cl)cc1Br)N1CCCCC1
outcome [1]: inactive | outcome [2]: inactive | outcome [3]: inactive | outcome [4]: inactive | outcome [5]: inactive | outcome [6]: inactive | outcome [7]: inactive | outcome [8]: inactive | outcome [9]: inactive | outcome [10]: inactive | outcome [11]: inactive | outcome [12]: inactive | outcome [13]: inactive | outcome [14]: inactive | outcome [15]: inactive | outcome [16]: inactive | outcome [17]: inactive

CC(=O)N1CC(c2ccccc2)C(c2ccc(Cl)cc2)=N1 (centres undefined)
outcome [1]: inactive | outcome [2]: inactive | outcome [3]: inactive | outcome [4]: inactive | outcome [5]: inactive | outcome [6]: inactive | outcome [7]: inactive | outcome [8]: inactive | outcome [9]: inactive | outcome [10]: inactive | outcome [11]: inactive | outcome [12]: inactive | outcome [13]: inactive | outcome [14]: inactive | outcome [15]: inactive | outcome [16]: inactive | outcome [17]: inactive

O=[N+]([O-])c1ccc(CN2CCN(c3nc4ccccc4s3)CC2)cc1
outcome [1]: inactive | outcome [2]: inactive | outcome [3]: inactive | potentiation [4]: 7% (active) | outcome [5]: inactive | outcome [6]: inactive | outcome [7]: inactive | outcome [8]: inactive | outcome [9]: inactive | outcome [10]: inactive | outcome [11]: inactive | outcome [12]: inactive | outcome [13]: inactive | outcome [14]: inactive | potentiation [15]: 17.5% (active) | outcome [16]: inactive | outcome [17]: inactive

CCOC(=O)c1sc2c(c1C)c(=O)n(CCO)c(=O)n2Cc1ccccc1
outcome [1]: inactive | outcome [2]: inactive | outcome [3]: inactive | outcome [4]: inactive | outcome [5]: inactive | outcome [6]: inactive | outcome [7]: inactive | outcome [8]: inactive | outcome [9]: inactive | outcome [10]: inactive | outcome [11]: inactive | outcome [12]: inactive | outcome [13]: inactive | outcome [14]: inactive | outcome [15]: inactive | outcome [16]: inactive | outcome [17]: inactive

CC[n+]1c(/C=C/c2ccc(OC(C)=O)c(OC)c2)ccc2ccccc21
outcome [1]: inactive | outcome [2]: inactive | outcome [3]: inactive | outcome [4]: inactive | outcome [5]: inactive | outcome [6]: inactive | outcome [7]: inactive | outcome [8]: inactive | outcome [9]: inactive | outcome [10]: inactive | outcome [11]: inactive | outcome [12]: inactive | outcome [13]: inactive | outcome [14]: inactive | outcome [15]: inactive | outcome [16]: inactive | outcome [17]: inactive
